The whole screen tested about 100,000 compounds, of which about 4,200 (4.2%) were called active. The sample holds actives, similar compounds and a random draw of the others, so the mix is not that of the screen. Unmarked numbers belong to inactive results.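 Rule for the calls: active = single-dose well whose peak fluorescence ratio is a statistical outlier from its plate by either plate-standardised score or position-corrected B-score; inactive = the rest.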
Molecular target: Voltage-dependent T-type calcium channel subunit alpha-1H (Homo sapiens) (UniProt O95180)
Experiment: Cav3.2 calcium influx blockers – cell-based, Fluo-4 calcium fluorescence, FDSS, MLSMR library, primary screen (AID 449739)
Conditions: Cav3.2-expressing cells, at 10 µM, active compounds read low

Chain of Voltage-dependent T-type calcium channel subunit alpha-1H (Homo sapiens) (O95180 whole entry, looked up): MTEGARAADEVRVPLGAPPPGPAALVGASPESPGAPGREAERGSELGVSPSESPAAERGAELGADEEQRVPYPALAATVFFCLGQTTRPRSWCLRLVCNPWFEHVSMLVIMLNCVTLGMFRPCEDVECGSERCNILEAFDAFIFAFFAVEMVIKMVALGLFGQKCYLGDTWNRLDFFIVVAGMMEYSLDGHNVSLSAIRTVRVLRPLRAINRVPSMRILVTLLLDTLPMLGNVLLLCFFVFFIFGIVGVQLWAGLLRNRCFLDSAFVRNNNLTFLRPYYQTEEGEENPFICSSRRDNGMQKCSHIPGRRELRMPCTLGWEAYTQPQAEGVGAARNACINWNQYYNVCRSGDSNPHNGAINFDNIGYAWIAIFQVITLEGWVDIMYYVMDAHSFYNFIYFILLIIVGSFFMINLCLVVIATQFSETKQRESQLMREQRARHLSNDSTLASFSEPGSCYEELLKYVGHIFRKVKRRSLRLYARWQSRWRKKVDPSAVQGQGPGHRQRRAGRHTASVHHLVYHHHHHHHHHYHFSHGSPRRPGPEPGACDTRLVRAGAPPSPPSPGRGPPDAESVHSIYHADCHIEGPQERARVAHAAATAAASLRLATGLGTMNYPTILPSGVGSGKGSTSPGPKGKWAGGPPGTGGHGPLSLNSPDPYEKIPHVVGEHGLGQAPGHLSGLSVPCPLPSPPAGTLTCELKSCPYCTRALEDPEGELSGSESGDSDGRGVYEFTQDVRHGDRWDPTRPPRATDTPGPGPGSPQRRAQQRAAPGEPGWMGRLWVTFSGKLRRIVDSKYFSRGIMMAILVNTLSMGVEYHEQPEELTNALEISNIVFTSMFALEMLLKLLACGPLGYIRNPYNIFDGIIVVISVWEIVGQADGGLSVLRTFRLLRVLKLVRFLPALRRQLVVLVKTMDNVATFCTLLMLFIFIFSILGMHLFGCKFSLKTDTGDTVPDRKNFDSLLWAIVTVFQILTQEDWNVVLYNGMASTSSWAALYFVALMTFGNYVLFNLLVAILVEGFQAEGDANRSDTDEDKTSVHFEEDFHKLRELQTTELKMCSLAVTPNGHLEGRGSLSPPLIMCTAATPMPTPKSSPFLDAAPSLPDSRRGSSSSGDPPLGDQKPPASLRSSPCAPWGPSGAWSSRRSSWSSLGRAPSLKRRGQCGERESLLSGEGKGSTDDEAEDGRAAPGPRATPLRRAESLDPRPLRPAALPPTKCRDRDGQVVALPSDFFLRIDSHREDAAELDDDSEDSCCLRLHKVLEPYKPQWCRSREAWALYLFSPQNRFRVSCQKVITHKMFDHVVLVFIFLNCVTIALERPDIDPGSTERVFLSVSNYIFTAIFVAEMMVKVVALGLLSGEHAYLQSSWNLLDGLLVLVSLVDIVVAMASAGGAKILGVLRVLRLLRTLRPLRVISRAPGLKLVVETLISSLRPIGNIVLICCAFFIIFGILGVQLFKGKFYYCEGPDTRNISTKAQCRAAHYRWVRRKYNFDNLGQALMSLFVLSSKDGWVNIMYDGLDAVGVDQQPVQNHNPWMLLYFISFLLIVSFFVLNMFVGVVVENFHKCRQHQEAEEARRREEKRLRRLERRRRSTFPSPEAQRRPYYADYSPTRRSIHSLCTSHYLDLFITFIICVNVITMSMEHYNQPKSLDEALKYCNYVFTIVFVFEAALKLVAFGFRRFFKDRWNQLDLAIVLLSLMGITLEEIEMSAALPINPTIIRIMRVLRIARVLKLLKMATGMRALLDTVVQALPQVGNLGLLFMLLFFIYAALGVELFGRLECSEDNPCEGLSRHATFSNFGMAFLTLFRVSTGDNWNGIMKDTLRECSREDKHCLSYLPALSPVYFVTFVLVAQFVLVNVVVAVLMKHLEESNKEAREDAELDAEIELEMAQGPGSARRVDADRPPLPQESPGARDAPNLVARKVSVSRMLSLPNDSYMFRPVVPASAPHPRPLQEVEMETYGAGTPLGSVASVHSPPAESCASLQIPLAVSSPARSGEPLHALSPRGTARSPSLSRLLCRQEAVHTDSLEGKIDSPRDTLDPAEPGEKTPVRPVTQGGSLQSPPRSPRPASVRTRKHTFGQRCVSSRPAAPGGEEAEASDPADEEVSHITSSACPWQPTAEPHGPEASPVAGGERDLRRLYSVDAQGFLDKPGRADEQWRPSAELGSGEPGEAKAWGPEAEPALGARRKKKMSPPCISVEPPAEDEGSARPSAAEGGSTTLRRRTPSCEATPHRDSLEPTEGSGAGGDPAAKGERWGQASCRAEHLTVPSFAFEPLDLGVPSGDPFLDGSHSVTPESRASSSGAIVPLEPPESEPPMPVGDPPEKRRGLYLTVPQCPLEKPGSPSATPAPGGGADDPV

Structure (SMILES)	B-score
CC(C)=CCC/C(C)=C/C(=O)O	0.444
Cn1cc(CCC(=O)NCc2ccc3c(c2)OCO3)c2ccccc21	-2.19
N#CCc1c(C#N)c(N)nc(N2CCCC2)c1C#N	0.949
CCCCOC(=O)Cn1c(=O)n(CC(=O)OCCCC)c2cc(C)ccc21	-8.75 (active)
CCOc1ccc(OCC)c(-c2c(=O)n(OCc3ccc(Cl)cc3)c3ccccc3[n+]2[O-])c1	-1.31
CCOc1ccc(NC(=O)CC2NCCNC2=O)cc1 (stereo not drawn)	0.0128
Cc1ccc(-n2c(C)cc(/C=N/Nc3ccc([N+](=O)[O-])cn3)c2C)c(C)c1	-3.21
C=CCn1c(SCc2c(C(=O)OC)sc(N)c2C(=O)OC)nnc1-c1ccc(Cl)cc1	-3.5 (active)
COC(=O)C(CC(=O)Nc1cc(C)ccc1C)Nc1ccccc1OC (stereo not drawn)	-0.376
Cc1occc1C(=O)NNC(=S)NCC(C)C	-0.334
O=C(Nc1cccc2ncccc12)c1ccc(-c2ccc(Cl)cc2Cl)o1	-0.641
COC(=O)C1=C(C(=O)OC)[C@@H]2N(C)c3ccccc3[C@@]23C[C@@H](C(=O)OC)N(C(C)=O)C3=N1	0.294
Cc1sc(NC(=S)NC(=O)c2cccs2)nc1-c1ccc(CC(C)C)cc1	-0.0675
Cc1nc(C)c(-c2csc(NCCc3ccccc3)n2)s1	-6.45 (active)
CC(C)(CCl)C(=O)Nc1ccc(Sc2ccc(F)cc2)cc1	-7.91 (active)
Cn1c(Cc2cccc3ccccc23)nnc1SCC(=O)N1CCN(c2cccc(Cl)c2)CC1	-6.61 (active)
Cc1cc(C(=O)OCC(=O)NCc2ccco2)c(C)n1-c1ccccc1	-4.45 (active)
CSc1nsc(SC)c1NC(=O)OC1CCCCC1	-4.23 (active)
COc1ccccc1C1/C(=C(/O)c2ccc(OC(C)C)cc2)C(=O)C(=O)N1c1cc(C)on1 (stereo not drawn)	-0.532
O=C(CCc1ccc(S(=O)(=O)NC2CCCCC2)cc1)NCc1ccccc1	-2.7

Structure (SMILES)	B-score
C[C@H]1CC[C@]2(O[C@@H](CCO)C[C@@H](O)[C@@H]2O)O1	-0.0046
COc1ccccc1NC(=O)CSc1nnc(-c2ccoc2C)n1CCc1ccccc1	-2.79
CCC(C)[C@@H](C(=O)N1CCNCC1)n1cc(CCCCN)nn1 (stereo partly drawn)	0.219
O=C(NCc1ccco1)c1cc2sccc2n1Cc1ccc(F)cc1	-5.53 (active)
O=C(NCc1ccco1)c1ccc(CS(=O)(=O)Cc2ccc(F)cc2)o1	1.27
CCOc1cccc(C(=O)Nc2cnn(Cc3ccccc3)c2)c1	-0.985
O=C(NC1(C(F)(F)F)N=C2SCCN2C1=O)c1ccco1 (stereo not drawn)	0.645
CC1CCN(c2nc3c(c(=O)[nH]c(=O)n3C)n2CCCc2ccccc2)CC1	-5.1 (active)
COc1cc(OC)c2ccc(=O)oc2c1C(CCN1CCN(c2ccccc2)CC1)c1ccc2c(c1)OCO2 (stereo not drawn)	-0.318
CC1=NN(C(=O)Cc2ccc(C)cc2)C(O)(c2cccnc2)C1 (stereo not drawn)	0.437
CC1CC(C)CN(CC(=O)N2c3ccccc3CCc3ccccc32)C1 (stereo not drawn)	-3.85
C#Cc1ccc([C@@H]2C=C(C(=O)O)O[C@H](OCCCCO)C2)cc1	-1.58
C#CCN(N(C)c1ncc(C(F)(F)F)cc1Cl)S(=O)(=O)c1ccc2ccccc2c1	-1.26
C#CCOCCOCCOCCNc1nc(N2CCN(C(=O)[C@H](C(C)C)n3cc(CCO)nn3)CC2)nc(N2CCN(C(=O)[C@H]([C@@H](C)CC)n3cc(CCCN=C(N)N)nn3)CC2)n1	0.0921
O=C(CN1CCN(C2CCCCC2)CC1)Nc1ccccc1N1CCCCC1	-0.124
COc1ccccc1NC(=O)CC(NCCN(C)C)C(=O)O (stereo not drawn)	-0.277
O=C(C1=C[C@H](c2coc3ccccc3c2=O)C[C@H](OCc2ccc(CO)cc2)O1)N1CCOCC1	0.0258
CC(=O)c1cnn(-c2cc(Oc3ccc(F)cc3)ncn2)c1C	-0.109
COc1ccc(COCCN2CCN(S(=O)(=O)c3ccccc3)CCC2=O)cc1	-0.361
COc1ccc(Cl)cc1NC(=O)c1oc(C)nc1C	-0.339

Structure (SMILES)	B-score
c1cnc(Nc2nc(-c3ccc4ccccc4c3)cs2)nc1	0.515
CCCSc1nc2c(c(=O)[nH]c(=O)n2C)n1CCc1ccccc1	-0.0804
CC(C)(C)[C@H]1C=C(C(=O)NCc2ccccc2)O[C@@H](OCc2ccc(CO)cc2)C1	-0.683
COc1cc2c(cc1O)[C@H](Cc1ccc(Oc3cc(C[C@@H]4NCCc5cc(OC)c(O)cc54)ccc3O)cc1)NCC2	0.142
Cc1cc(C)cc(OCc2nnc(SCC(=O)Nc3ccccc3)o2)c1	0.346
Cc1nnc(SCC(=O)N2CCc3ccccc3C2)s1	0.719
CC(N=Cc1nc(-c2ccccc2)oc1O)c1ccccc1 (stereo not drawn)	-4.84 (active)
CNC(=O)c1csc(-c2ccccc2)n1	0.414
Cc1ccc(Cl)cc1NC(=O)COC(=O)C1CCCCC1	-0.13
N#CC1=C(N)Oc2c(sc3ccccc23)C1c1ccco1 (stereo not drawn)	-4.64 (active)
Cc1ccc(C(C(=O)NC2CCCC2)N(Cc2ccco2)C(=O)CCC(=O)Nc2ccccn2)cc1 (stereo not drawn)	0.124
O=S(=O)(O)c1nc2ccccc2n1Cc1ccc(Cl)cc1	-0.194
COc1ccc(-c2nn(-c3ccccc3)cc2C(=O)Nc2nccs2)cc1OC	-3.24
COc1ccc(CCNC(=O)C2CCCN(Cc3nc(-c4cccc(Cl)c4)oc3C)C2)cc1OC (stereo not drawn)	-3.48 (active)
COc1cccc(Nc2nnc(SCC(=O)N3CC(C)OC(C)C3)s2)c1 (stereo not drawn)	-4.05 (active)
CC(NC(=O)Nc1ccccc1)C(c1cccs1)N1CCN(c2ccccc2)CC1 (stereo not drawn)	-0.634
Cc1nc(-c2ccc(Cl)cc2)sc1C1(C)CC(c2ccccc2F)=NO1 (stereo not drawn)	1.15
CC(C)(C)NC(=O)C(c1ccco1)N(Cc1ccc2c(c1)OCO2)C(=O)Cn1nnc2ccccc21 (stereo not drawn)	-1.57
